Measured values published in PubChem BioAssay AID504895 (National Center for Advancing Translational Sciences (NCATS), 2011).
Inconclusive results are not listed. Calls of active or inactive are those of the source. Calls come from the whole dose curve; as a rule, active = well fitted curve in the direction sought with a large enough effect; inconclusive = small, poorly fitted or top-dose-only effect, or another doubt; inactive = no such curve, though single readings can be large or run the other way.

molecular target: Protein phosphatase EYA2 (Homo sapiens) (UniProt O00167); test: Inhibitors of Eya2ED: Hit Confirmation in Primary Screen; conditions: Recombinant Eya2ED, OMFP fluorescence phosphatase assay; series mostly up to 76.9 µM; activity change, negative = inhibition: at the top concentration
Sequence (O00167 whole entry, looked up): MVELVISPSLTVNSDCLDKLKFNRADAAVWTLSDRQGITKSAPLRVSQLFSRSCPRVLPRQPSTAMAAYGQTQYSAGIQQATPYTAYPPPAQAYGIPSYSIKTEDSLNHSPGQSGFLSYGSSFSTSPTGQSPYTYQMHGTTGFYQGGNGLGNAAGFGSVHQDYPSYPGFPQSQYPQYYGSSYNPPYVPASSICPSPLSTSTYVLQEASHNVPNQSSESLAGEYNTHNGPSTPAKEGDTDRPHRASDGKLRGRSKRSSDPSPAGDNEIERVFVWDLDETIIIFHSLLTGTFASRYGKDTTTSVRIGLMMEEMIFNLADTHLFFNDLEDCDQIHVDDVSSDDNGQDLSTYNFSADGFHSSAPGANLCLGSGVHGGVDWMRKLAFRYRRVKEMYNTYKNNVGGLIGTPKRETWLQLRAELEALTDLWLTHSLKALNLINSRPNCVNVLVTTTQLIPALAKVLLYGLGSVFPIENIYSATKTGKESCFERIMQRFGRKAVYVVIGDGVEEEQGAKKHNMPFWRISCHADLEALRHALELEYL
Summary of the method: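 Hits were retested as 12-point titrations. Compound sat 10 min at ambient with Eya2 (0.2 uM in dispense) in HEPES pH 7.5 buffer with NaCl, MgCl2, BSA and DTT, then OMFP substrate (50 uM in dispense) was added. Dephosphorylation was read by fluorescence at 485/525 nm after a further 10 min.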

Activity change, negative = inhibition, inactive:
N=C(N)SCc1ncccc1O 6.85%
O=S(=O)(Cc1ccccc1Cl)N1CCN(Cc2ccc3c(c2)OCO3)CC1 -4.31%
Cc1cc(C(=O)Nc2ccc(N3CCCCC3)cc2)no1 -3.38%
COc1cccc2[nH]c3c(=O)[nH]cnc3c12 1.53%
C=CCOc1ccc(/C=C/C(=O)OCC(=O)N2CCCc3ccccc32)cc1 -12.6%
COc1c(O)ccc(/C=N\NC(=O)c2ccc3c(c2)OCO3)c1[N+](=O)[O-] -18%
COc1ccc(/C=C(\C#N)C(=O)OCC(=O)N2CC(C)OC(C)C2)cc1 (stereo not given) -19.7%
O=S(=O)(c1ccc(F)cc1)N1CCC2(CC1)OCCN2S(=O)(=O)c1cccs1 -15.4%
O=C(CN1C(=O)c2ccccc2S1(=O)=O)Nc1cccc(S(=O)(=O)N2CCOCC2)c1 -7.98%
O=C(CCCN=C1NS(=O)(=O)c2ccccc21)OCc1ccc(F)cc1 -0.078%
CC[C@]12c3[nH]c4ccccc4c3CCN1C(=O)C(CC(=O)NCCc1ccccn1)C[C@@H]2C(=O)N1CCN(C(=O)c2ccco2)CC1 (stereo not given in full) -3.62%
Cc1cccc(C(=O)Nc2c(C(=O)N(C)C)cnn2-c2ccccc2)c1 -13.3%
COC(=O)c1ccc(Cn2cc([N+](=O)[O-])cn2)cc1 6.62%
Cc1ccc(OCC(=O)N2c3ccccc3NC(=O)C2(C)C)c([N+](=O)[O-])n1 -20.5%

Potency, active:
C#CCOCCOCCOCCNc1nc(N2CCN(C(=O)CCCCCCCCCCNC(=O)[C@H](CCCCN)n3cc(C)nn3)CC2)nc(N2CCN(C(=O)CCCCCCCCCCNC(=O)[C@H](CCCN=C(N)N)n3cc(C[C@@H](C)CC)nn3)CC2)n1 18.4 µM
